An excerpt weighted towards active compounds, which were near 7.3% of everything screened.
ELG1 genotox = genotoxicity induction in ELG1-luciferase HEK293T cells | HEK293T ELG1-luciferase reporter, luminescence, 16 h | Potency, µM (series often up to 46 µM), actives largely listed as activators | 330,000 tested, 1.3% active | AID 504466; note: nearly all actives have a fitted effect of over 60% in size
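Quantitative HTS format in 1536-well plates. HEK293T ELG1-luciferase reporter cells receive test compound and are incubated 16 hr at 37 °C, 5% CO2; ONE-Glo added, 30 min room temperature, then luminescence read.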
NPC1 promoter act = NPC1 promoter activation; Potency, µM (titrated, usually from 9.22 µM), usual class: activators; 320,000 tested, 2.4% active; Huh7 NPC1 promoter luciferase reporter, 24 h; note: nearly all actives have a fitted effect of over 60% in size
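Compounds in DMSO were transferred onto Huh7 NPC1-luciferase reporter cells pre-incubated 2 h; after 24 h at 37 °C, Amplite reagent was dispensed and luminescence recorded 10 min later.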
Rab9 promoter act = activates the Rab9 promoter; Huh7 Rab9 promoter-luciferase reporter, luminescence, 24 h; 320,000 tested, 2.8% active; AID 485297; Potency, µM (series often up to 9.22 µM), actives largely listed as activators; note: nearly all actives have a fitted effect of over 60% in size
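Huh7 cells stably carrying Rab9 promoter–luciferase reporter, plated 1500 cells/well, compound added after 2 h and incubated 24 h at 37 °C; luciferase luminescence then read after 10 min with detection reagent.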
FLuc counter = firefly luciferase modulation, counter-screen for miR-21 project | 360,000 tested, 6.9% active | Potency, µM (top dose mostly 57.5 µM), actives largely listed as inhibitors | purified FLuc, Km substrates, luminescence inhibition | AID 588342 | P08659; note: nearly all actives have a fitted effect of over 55% in size
Target sequence (P08659 whole entry, looked up): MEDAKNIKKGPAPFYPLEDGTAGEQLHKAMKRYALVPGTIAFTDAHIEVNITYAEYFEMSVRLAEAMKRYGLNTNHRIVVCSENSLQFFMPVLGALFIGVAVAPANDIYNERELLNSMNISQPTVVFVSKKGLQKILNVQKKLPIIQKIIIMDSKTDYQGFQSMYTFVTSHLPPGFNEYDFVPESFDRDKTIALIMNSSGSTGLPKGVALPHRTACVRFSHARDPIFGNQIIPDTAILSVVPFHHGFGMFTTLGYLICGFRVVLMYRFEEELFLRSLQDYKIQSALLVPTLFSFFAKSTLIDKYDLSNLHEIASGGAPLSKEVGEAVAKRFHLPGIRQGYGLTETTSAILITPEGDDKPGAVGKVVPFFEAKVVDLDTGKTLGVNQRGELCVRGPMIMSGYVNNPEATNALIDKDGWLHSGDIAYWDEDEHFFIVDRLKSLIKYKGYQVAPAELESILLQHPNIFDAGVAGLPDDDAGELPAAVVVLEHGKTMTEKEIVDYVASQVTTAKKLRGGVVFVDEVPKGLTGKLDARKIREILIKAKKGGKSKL
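Purified P. pyralis luciferase, 10 nM final, with Km-level 10 uM D-luciferin and 10 uM ATP in 50 mM Tris acetate pH 7.5, 10 mM Mg acetate, 0.01% Tween-20, 0.05% BSA; 6-point qHTS titration about 60 µM downward; luminescence read.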
KinaseGlo FLuc = counter-screen: inhibitors of Kinase-Glo firefly luciferase; Kinase-Glo luciferase, ATP luminescence, 8 min; Q27757; Potency, µM (highest dose often 38.3 µM), most hits filed as inhibitors; 200,000 tested, 0.28% active; note: nearly all actives have a fitted effect of over 60% in size
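Luminescence was the read-out, taken after 8-minute incubation at ambient temperature. Luciferase turned over luciferin with 10 uM ATP in imidazole pH 7.2 buffer containing KCl, MgCl2, Tween 20 and BSA.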
SMN2 splice up = SMN2 splice variant enhancement | HEK293 SMN2-luciferase splicing reporter, luminescence, 30-36 h | Potency, µM (doses to about 46.1 µM), hits mostly activators | 210,000 tested, 2.8% active | AID 1458; note: nearly all actives have a fitted effect of over 55% in size
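HEK293 cells carry an SMN2 […]–luciferase reporter in which exon 7 inclusion puts luciferase in frame. Cells were plated 10-12 h before compound addition, then incubated 30-36 h at 37C. ONE-Glo luminescence was read; sodium butyrate at 4.5 mM final served as control.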
A number is an active result; - = inactive; ? = inconclusive; . = not tested or not shown; [ ] = another dose, or the depositor's remark. Calls come from the whole dose curve; as a rule, active = well fitted curve in the direction sought with a large enough effect; inconclusive = small, poorly fitted or top-dose-only effect, or another doubt; inactive = no such curve, though single readings can be large; an effect the other way counts as inactive or inconclusive.

SMILES | ELG1 genotox | NPC1 promoter act | Rab9 promoter act | FLuc counter | KinaseGlo FLuc | SMN2 splice up
Nc1ccc2nc(N3CCOCC3)sc2c1 | ? | ? | 2µM | ? | - | 15.8µM
COc1ccc(C(=O)NCCn2ccc3ccccc32)c(OC)c1 | ? | ? | ? | 21.3µM | - | -
COc1cccc(-c2nc(-c3ccccc3)no2)c1 | ? | ? | ? | ? | - | 11.2µM
CCOC(=O)N1CCc2c(sc3c2c(=O)n(CCc2ccccc2)c(=O)n3Cc2c(F)cccc2Cl)C1 | . | . | . | - | . | -
O=C1c2ccccc2NC(c2ccco2)N1/N=C/c1ccco1 (stereo unspecified) | - | - | ? | - | - | ?
CC(/C=N\NC(=O)c1ccc(C)nc1)=C\c1ccccc1 | - | - | - | 8.49µM | - | -
COc1ccc([C@H]2c3cc(OC)c(OC)cc3C[C@@H](C)[C@@H]2C)cc1OC | . | . | . | . | - | -
O=C(NC1CCCC1)c1cc2cc(Br)ccc2o1 | ? | 3.16µM | 2.82µM | 10.7µM | . | .
Cc1ccccc1OC(=O)CSc1nnc(-c2ccc(F)cc2)o1 | . | . | . | - | . | .
Cc1ccc(/C=N/c2sc3c(c2C#N)CCC3)o1 | ? | - | - | 1.35µM | 11.2µM | -
CSc1ccc(/C=N/NC(=O)c2cccs2)cc1 | ? | 2.2µM | 1.8µM | 1.7µM | . | .
Cc1ccc(NC(=O)c2ccc(OC(=O)c3cc4ccccc4o3)cc2)cc1 | 3.2µM | 3.5µM | 2µM | - | - | 10µM
CCn1cc(Br)c(C(=O)Nc2ccc(C(=O)OC(C)C)cc2)n1 | - | ? | ? | 15µM | - | -
S=C(Nc1ccccc1)c1nc2ccccc2s1 | ? | ? | 2.5µM | ? | - | 11µM
COc1ccc(NC(=O)CSc2nnc(NC(=O)c3ccccc3C(=O)O)s2)cc1 | - | - | - | 27µM | - | .
Cc1nn2cc(-c3ccccc3)nc2s1 | ? | 0.35µM | 1µM | 4.3µM | - | 10µM
C=C[C@@]1(C)CC(=O)[C@@]2(O)[C@@]3(C)[C@@H](O)CCC(C)(C)[C@@H]3[C@H](O)[C@H](OC(C)=O)[C@@]2(C)O1 | . | . | . | . | - | .
CC(C)CCNC(=O)CN(C(=O)CCC(=O)Nc1nccs1)c1ccc2c(c1)OCCO2 | 20.6µM | - | - | ? | . | .
O=[N+]([O-])c1cccc(-c2nnc(-c3ccc4c(c3)OCO4)o2)c1 | ? | 2.5µM | 2.2µM | 2.7µM | - | 11µM
C/C(=N\NC(=O)c1cc(C)nc2ccccc12)c1cccs1 | - | - | - | - | . | .
Cn1cc(/C=C2/SC(=O)N(c3ccccc3)C2=O)c2ccccc21 | - | ? | 6.31µM | 6.01µM | - | -
Cc1onc(-c2ccccc2Cl)c1C(=O)Nc1nc2c(s1)CCCC2 | - | - | ? | 13µM | - | -
CCOc1ccccc1NC(=O)Cn1c(=O)n(-c2ccc(C)cc2)c(=O)c2c1cnn2C | . | . | . | - | . | -
COC(=O)C1=C(C(=O)OC)[C@@H]2N(C)c3ccc(OC)cc3[C@@]23C[C@@H](C(=O)OC)N(S(=O)(=O)c2ccc(C(F)(F)F)cc2)C3=N1 | . | . | . | . | -[7.66 µM] | -[9.22 µM]
CC(C)C[C@@H](CC(=O)N[C@@H](CCC(=O)O)CC(=O)O)NC(=O)[C@@H]1CCCC[C@H]1NC(=O)C[C@@H](NC(=O)C[C@H](Cc1c[nH]c2ccccc12)NC(=O)[C@@H]1CNCC[C@H]1N)C(C)C | . | . | . | . | - | -
SMILES | ELG1 genotox | NPC1 promoter act | Rab9 promoter act | FLuc counter | KinaseGlo FLuc | SMN2 splice up
CCOc1ccccc1NC(=O)c1ccc(OCC)c([N+](=O)[O-])c1 | - | - | - | - | - | -
CC(C)(C)NC(=O)C(=O)N/N=C/c1ccc(Br)cc1 | - | - | - | ? | - | -
Nc1cccc(C(=O)Nc2ccc3nc(-c4cccnc4)[nH]c3c2)c1 | - | - | - | ? | - | -
CCCCN(CC)C(=O)CSc1nc2c(sc(=S)n2-c2ccc(OCC)cc2)c(=O)[nH]1 | - | - | - | 17µM | - | -
COc1ccc(-c2cc3ccc(OCC(N)=O)cc3oc2=O)cc1OC | - | - | - | ? | . | .
Oc1ccc2ccccc2c1N=Nc1ccccc1F | - | ? | - | 17µM | . | .
Cc1ccc(-n2[nH]c(=O)c3cccnc32)cc1 | - | - | - | - | - | -
O=C1NC(c2ccc(Cl)cc2)Oc2ccccc21 (stereo unspecified) | - | - | - | - | . | .
CC(C)c1ccc(/C=C(\C#N)c2nc(-c3ccc(O)cc3)cs2)cc1 | . | . | . | ? | . | -
COC(=O)c1ccc(NC(=O)Cc2coc3cc(C)ccc23)cc1 | . | . | . | - | . | ?
COc1cccc(CNC(=O)c2ccc(CSc3nc4ccncc4n3Cc3cccc(C)c3)cc2)c1 | . | . | . | - | . | -
N#Cc1c(/N=C/c2cccs2)sc2c1CCC2 | 7.08µM | 3.16µM | 2µM | 1.51µM | ? | 17.8µM
COc1cccc(C(=O)COc2ccc3c(C)c(Cc4ccccc4)c(=O)oc3c2)c1 | - | - | - | - | - | -
CCCCC(=O)Nc1ccc2oc(-c3ccncc3)nc2c1 | - | - | - | - | - | -
COc1cccc(C(=O)Nc2cccc(OCc3cc(=O)n4c5c(sc4n3)CCCC5)c2)c1 | . | . | . | ? | . | -
Cc1ccc2nc(C(F)C(F)(F)F)[nH]c2c1 (stereo unspecified) | - | - | - | 19µM | - | .
COc1cc(Cl)c(NC(=O)CN2C(=O)c3cccnc3Sc3ccccc32)c(OC)c1 | . | . | . | - | . | -
CCC1CCc2nc3sc(C(=O)Nc4cccc(F)c4)c(N)c3cc2C1 (stereo unspecified) | . | . | . | - | . | -
Cc1cc(N/N=C/c2ccc(N(C)C)cc2)c2ccccc2n1 | - | - | - | ? | . | .
CS(=O)(=O)C1=NSC2=NC(=O)/C(=C\c3cccn3-c3ccccc3Cl)C(=N)N21 | - | - | - | 27µM | - | -
COC(=O)CNC(=O)[C@@]1(Cc2ccccc2)C=C[C@@H](C)N1C(=O)c1ccccc1 | . | . | . | . | - | 13µM
COc1ccc2c(c1)O[C@@H](c1ccc3c(c1)OCO3)[C@H](O)C2=O | . | . | . | . | - | 20µM
CN(C)S(=O)(=O)c1cccc(NC(=O)COC(=O)/C=C/c2ccco2)c1 | - | - | - | ? | - | -
CCc1cccc(NC(=O)Cn2c(-c3ccc(F)cc3)cc(C(C)=O)c2C)c1 | . | . | . | - | . | .
O=C(Cc1ccccc1F)Nc1nc(-c2cccnc2)cs1 | - | - | - | - | - | -
COc1ccc(C(=O)Nc2ccc3ccccc3c2)cc1 | 0.46µM | 0.089µM | ? | 0.19µM | . | .
O=C(OCC(=O)c1cccc2ccccc12)c1ccc(CO)cc1 | - | ? | - | 12µM | . | .
COc1ccc(C(=O)n2nc(-c3ccco3)nc2NCc2cccs2)cc1 | . | . | . | - | . | ?
COC(=O)c1ccc(NC(=O)Nc2ccccc2C)cc1 | - | ? | ? | 4.8µM | - | -
